# Source: PubChem
# D3 antag: D3 dopamine receptor (human) antagonism. D3R cells, DiscoveRx beta-arrestin luminescence, antagonist mode; stronger effect = lower value. max response, negative = inhibition, %. 360,000 compounds, 2.5% hits. AID 652054. P35462; in the data active means max response below about -50%; inconclusive means no clear call, values can overlap the other calls
#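 Cells plated overnight at 1500 cells/well, then exposed to library compounds with dopamine controls for 90 minutes at 37 degrees C. DiscoveRx reagent added for 30–60 minutes at room temperature; luminescence read, quantitative HTS format.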
# TDP1 cell noCPT: qHTS for Inhibitors of human tyrosyl-DNA phosphodiesterase 1 (TDP1): qHTS in cells in absence of CPT | DT40 Tdp1-/- hTDP1 cells, no CPT, ATP luminescence, 48 h | 420,000 compounds, 15% hits | Potency, µM (series often up to 46.2 µM), hits mostly inhibitors; further: nearly all actives have a fitted effect of over 55% in size
#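 DT40 Tdp1-/-;hTDP1 cells, no CPT (DMSO vehicle only), 400 cells/well; compounds pin-transferred; ≥48 hr, 37 °C; CellTiter-Glo 30 min RT dark, luminescence read.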
# ClpP mod: qHTS Assay for Activators of ClpP; ATP-dependent Clp protease proteolytic subunit (Bacillus subtilis (strain 168)), P80244; 340,000 compounds, 1.9% hits; Potency, µM (series often up to 57.5 µM); AID 651965, 2013; purified B. subtilis ClpP, FRET peptide cleavage, 20 min; active means well fitted falling curve with a large enough effect; inconclusive means small, poorly fitted or top-dose-only effect; inactive means no such curve, though single readings can be large or run the other way; further: the source files actives as falling curves though it sought activators and does not explain the sign; nearly all actives have a fitted effect of over 65% in size
# Target sequence (P80244 whole entry, looked up): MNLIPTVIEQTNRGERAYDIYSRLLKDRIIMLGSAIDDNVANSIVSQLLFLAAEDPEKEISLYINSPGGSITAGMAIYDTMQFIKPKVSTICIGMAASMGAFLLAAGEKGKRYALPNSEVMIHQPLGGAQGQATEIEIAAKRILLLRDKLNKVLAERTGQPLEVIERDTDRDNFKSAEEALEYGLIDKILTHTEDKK
#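 FRET quenching reversal measured ClpP activation: 10 microg/mL B. subtilis ClpP at pH 8 with the FRET-FV decapeptide, read at 430 nm after 320 nm excitation. The 20-min minus 0-min signal was scaled between DMSO/no-enzyme wells and ADEP (5.8 microM final).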
# IL-1B inflam inh: inhibitors of inflammasome signaling (IL-1 beta secretion). THP-1 LPS/ATP IL-1B secretion, AlphaLISA, 16 h; stronger effect = lower value. activity change, % at 57.5 µM. 360,000 compounds, 4.7% hits. AID 743279; in the data active means activity change below about -50%; inconclusive means mostly about -30% to -49%
#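 Secreted IL-1B measured by AlphaLISA bead assay after 16 h compound exposure of THP-1 cells; compounds (final up to 57.5 uM) added 1 h before LPS (250 ng/mL) and ATP (1.25 mM) stimulation; lower signal means less secretion.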
# DRD3 agonist: agonists of human D3 dopamine receptor; P35462; D3R DiscoveRx beta-arrestin cells, luminescence, 90 min; max activation, %; 410,000 compounds, 0.58% hits; in the data active means max activation above about 30%
#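 Cells at 1500/well, incubated overnight, then treated with pinned compounds (dopamine as control) for 90 min at 37 degrees C. DiscoveRx reagent added for 30 - 60 minutes at room temperature; luminescence read.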
# TDP1 cell CPT: DT40-hTDP1 cell growth loss with CPT; chicken DT40 Tdp1-/-;hTDP1 cells + 20 nM CPT, ATP luminescence, 48 h; Potency, µM (top dose mostly 46.2 µM), most hits filed as inhibitors; 420,000 compounds, 12% hits; further: nearly all actives have a fitted effect of over 55% in size
#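 Chicken DT40 Tdp1-/- cells complemented with human TDP1, 400 cells/well, exposed to compounds plus 20 nM camptothecin for at least 48 h at 37 C; viability read as ATP content by CellTiter-Glo luminescence.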
# Numbers stand for hits; i = inactive; ? = inconclusive; nt = not tested or not shown. Shown are actives, neighbours in structure and some others; about 21% of the full set was active somewhere. Unless noted, the call rests on the fitted dose curve; in most records, active means well fitted inhibition curve with a large enough effect; inconclusive means small, poorly fitted or top-dose-only effect; inactive means flat fitted curve, though single readings scatter.
SMILES,D3 antag,TDP1 cell noCPT,ClpP mod,IL-1B inflam inh,DRD3 agonist,TDP1 cell CPT
CCCc1cc(=O)oc2c3c(c4c(c12)OC(C)(C)C=C4)OC(C)C(C)C3O (configuration not stated),i,6.51µM,i,-71.4,i,8.2µM
O=C(CNc1cccc2ccccc12)N/N=C/c1ccccn1,i,?,nt,nt,i,?
CC(=O)N1c2ccccc2C(=O)C1N1CCN(c2cccc(Cl)c2)CC1 (configuration not stated),nt,i,i,nt,i,i
COc1cccc(C2SCC(=O)N2c2ccc(C)cc2)c1OC (configuration not stated),i,?,i,i,i,?
Oc1ccc(N=Nc2ccc3c(c2)OCCO3)c(O)c1,?,?,i,i,i,?
O=S(=O)(Nc1ccc(OC(F)F)cc1)c1ccc(-c2ccon2)s1,?,?,nt,i,i,i
O=c1[nH]c(=O)c2nc(-c3ccc(Cl)cc3)cnc2[nH]1,i,?,nt,i,i,i
NC(=O)COc1ccccc1/C=C1/SC(=O)N(CC(=O)N2CCc3ccccc3C2)C1=O,i,18µM,i,i,i,21µM
CN(C)CCCN1c2ccccc2CCc2ccc(Cl)cc21,-104,10µM,i,?,i,15µM
CCOc1cccc(CNCCCSc2ncccn2)c1,i,14.6µM,i,i,i,4.61µM
CCc1nc2nc(C)cc(Nc3cc(C)ccc3C)n2n1,nt,18µM,i,nt,i,?
COc1ccc(C(CNC(=S)NCc2ccccc2)N2CCCC2)cc1 (configuration not stated),-57.8,i,i,-72.0,i,i
Cc1ccc(NC(=O)C(=O)NCc2ccc(/C=C(/C#N)C(=O)NCc3cccnc3)o2)cc1C,i,16µM,i,i,i,?
Cc1cccc(C(=O)N/N=C2\CS(=O)(=O)N(C)c3ccsc32)c1,i,13µM,i,i,i,20.6µM
COc1ccc(C(NC(=O)c2ccccc2F)NC(=O)c2ccccc2F)cc1,i,i,i,i,i,i
N#CCCCc1cc2cc(F)ccc2cn1,i,i,i,i,i,i
O=C(c1coc(=O)c(Br)c1)N1CCCc2ccccc21,i,2.6µM,13µM,i,i,1.8µM
O=C(Cc1ccccc1)N(Cc1cccnc1)c1nc2ccc(Cl)cc2s1,nt,i,i,nt,i,?
CCOc1ccc(S(=O)(=O)N2CCCC(C(=O)NCc3ccccn3)C2)cc1Cl (configuration not stated),i,16.4µM,i,i,i,?
O=C(O)c1ccc2ccc3ccccc3c2c1,i,i,i,i,i,i
Cc1ccc(NC(=O)CC2S/C(=N/N=C/c3c[nH]c4ccccc34)NC2=O)cc1 (configuration not stated),?,i,i,i,i,i
CCOC(=O)c1ccccc1NC(=O)c1c(C)oc2ncnc(N3CCOCC3)c12,nt,21µM,i,nt,i,?
CN(C)C(CNC(=O)CSc1nc2sc3c(c2c(=O)n1C)CCCC3)c1ccccc1 (configuration not stated),i,20.6µM,i,i,i,23.1µM
CCCCc1ccc(NC(=O)c2cc3c(=O)n4ccccc4nc3s2)cc1,nt,i,i,nt,i,i
COCCN(C(=O)COC(=O)CSc1ccc(Cl)cc1)c1c(N)n(CC(C)C)c(=O)[nH]c1=O,i,i,i,i,i,i
SMILES,D3 antag,TDP1 cell noCPT,ClpP mod,IL-1B inflam inh,DRD3 agonist,TDP1 cell CPT
COc1ccc(CN2CCOc3c(cc(-c4cccc(OC)n4)cc3OC)C2)c(O)c1,nt,i,nt,nt,nt,i
O=C(COC(=O)C1=COCCO1)Nc1cc(C(F)(F)F)ccc1Cl,i,i,i,i,i,i
Cc1noc(C)c1COc1ccc(C(=O)NCc2cccs2)cc1,i,i,i,-98.8,i,i
COC(=O)C(C)N1C(=O)S/C(=C/c2cc(C)n(C(C)C)c2C)C1=O (configuration not stated),i,?,i,i,i,16.4µM
CN1C(=O)Cc2cc(S(=O)(=O)NCc3ccc(Cl)cc3)ccc21,nt,?,i,nt,i,?
N#C/C(=C\c1coc2ccc(O)cc2c1=O)C(=O)Nc1nc2ccccc2s1,i,?,i,i,i,9.2µM
Cc1nc2nc(SCC(=O)NCc3ccccc3Cl)nn2c(C)c1Cc1ccccc1,nt,?,i,nt,i,?
CSc1cnn(CCC#N)c(=O)n1,i,i,i,i,i,i
Nc1nc(=S)ss1,?,7.3µM,nt,-98,i,16µM
